Data reported in the supplement of paper PMC13094657.
± gives the standard deviation of the averaged measurements.

Tests used:
MDA-MB-231 [1] = assay: cell viability relative to vehicle unstimulated control (fraction); higher = more viable cells; conditions: pre-treatment time: 18 h then 24 h IFNg/TNF
MDA-MB-231 [2] = assay: kynurenine production, fold change vs DMSO IFNg/TNF control; higher = more kynurenine produced (less inhibition); conditions: pre-treatment time: 18 h then 24 h IFNg/TNF
Method in brief: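 Fold change over cytokine-stimulated vehicle wells on the same plate is the measure used for kynurenine production, averaged across duplicate plates in the first screening round. MDA-MB-231 cells, seeded 24 h beforehand at 7 × 10^4/well in 96-well plates, were pre-treated 18 h with each natural product in 0.1% DMSO and stimulated 24 h at 37°C with IFNγ (1 U/ml) and TNF (6.25 ng/ml). Supernatants were read at 492 nm following trichloroacetic acid and p-dimethylaminobenzaldehyde treatment, against 0–100 μM standards.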
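For cell viability relative to vehicle unstimulated control in this document: viability of the cells left after supernatant collection, read with Deep Blue dye added for 4 h, as absorbance at 570 nm minus 600 nm.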

| Compound | cell viability (MDA-MB-231 [1]) | kynurenine production (MDA-MB-231 [2]) |
| --- | --- | --- |
| COC(=O)c1cccnc1 [Methyl nicotinate] (compound dose: 10 uM) | 0.974 ± 0.037 | 0.874 ± 0.23 |
| C[C@@H]1O[C@@H](O[C@H]2[C@H](O[C@H]3CC[C@@]4(C)[C@@H](CC[C@]5(C)[C@@H]4CC=C4[C@@H]6CC(C)(C)CC[C@]6(C(=O)O)CC[C@]45C)[C@]3(C)CO)OC[C@H](O)[C@@H]2O)[C@H](O)[C@H](O)[C@H]1O [alpha-Hederin] (compound dose: 10 uM) | 0.932 ± 0.067 | 0.875 ± 0.14 |
| COC(=O)C1=CO[C@@H](O[C@@H]2O[C@H](CO[C@@H]3O[C@H](CO)[C@@H](O)[C@H](O)[C@H]3O)[C@@H](O)[C@H](O)[C@H]2O)[C@@H]2C(CO)=CC[C@H]12 [Genipin 1-β-D-gentiobioside] (compound dose: 10 uM) | 0.849 ± 0.014 | 0.718 ± 0.24 |
| C=C(C)[C@@H]1CCC2=CC(=O)C[C@@H](C)[C@]2(C)C1 [Nootkatone] (compound dose: 10 uM) | 0.9333 ± 0.0022 | 0.932 ± 0.073 |
| CC(C)=CCC[C@](C)(O[C@@H]1O[C@H](CO[C@@H]2O[C@@H](CO)[C@H](O)[C@H]2O)[C@@H](O)[C@H](O)[C@H]1O)[C@H]1CC[C@]2(C)[C@@H]1[C@H](O)C[C@@H]1[C@@]3(C)CC[C@H](O[C@@H]4O[C@H](CO)[C@@H](O)[C@H](O)[C@H]4O[C@@H]4O[C@H](CO)[C@@H](O)[C@H](O)[C@H]4O)C(C)(C)[C@@H]3CC[C@]12C [Ginsenoside Rc] (compound dose: 10 uM) | 0.9496 ± 0.0049 | 0.744 ± 0.044 |
| CC(C)=CCCC1(C)CCC2(C)C3CCC4(C)C(C)C(=O)CCC4C3(C)CCC2(C)C1 (centres undefined) [Shionone] (compound dose: 10 uM) | 1.02 ± 0.0034 | 0.776 ± 0.11 |
| C=C[C@@](C)(/C=C/c1ccc(O)cc1)CCC=C(C)C [Bakuchiol] (compound dose: 10 uM) | 0.95 ± 0.037 | 0.736 ± 0.018 |
| C[C@H]1COC2=C1C(=O)C(=O)c1c2ccc2c1CCCC2(C)C [Cryptotanshinone] (compound dose: 10 uM) | 0.885 ± 0.048 | 0.3818 ± 0.0038 |
| CC1(C)CC[C@]2(C(=O)O)[C@H](O)C[C@]3(C)C(=CC[C@@H]4[C@@]5(C)CC[C@H](O)[C@@](C)(C=O)[C@@H]5CC[C@]43C)[C@@H]2C1 [Quillaic acid] (compound dose: 10 uM) | 1.01 ± 0.015 | 1.11 ± 0.018 |
| C[C@H]1O[C@@H](O[C@H]2[C@@H](O)C[C@H](O[C@H]3[C@@H](O)C[C@H](O[C@H]4CC[C@@]5(C)[C@H](CC[C@@H]6[C@@H]5C[C@@H](O)[C@]5(C)[C@@H](C7=CC(=O)OC7)CC[C@]65O)C4)O[C@@H]3C)O[C@@H]2C)C[C@H](O)[C@@H]1O [Digoxin] (compound dose: 10 uM) | 0.543 ± 0.066 | 0.103 ± 0.071 |
| CC(=O)c1c[nH]c2ccccc12 [3-acetylindol] (compound dose: 10 uM) | 0.955 ± 0.15 | 1.11 ± 0.14 |
| C=C1C[C@@]23CC[C@H]4[C@@](C)(CCC[C@@]4(C)C(=O)O)[C@@H]2CC[C@]1(O)C3 [Steviol] (compound dose: 10 uM) | 1.1 ± 0.014 | 0.964 ± 0.38 |
| CC1(C)CC[C@]2(C(=O)O)CC[C@]3(C)C(=CC[C@@H]4[C@@]5(C)C[C@@H](O)[C@H](O)C(C)(C)[C@@H]5CC[C@]43C)[C@@H]2C1 [Maslinic acid] (compound dose: 10 uM) | 0.962 ± 0.032 | 0.876 ± 0.12 |
| C[C@@H]1C[C@@H]([C@@H](O)C(C)(C)O)O[C@H]2C[C@@]3(C)C(=C12)C[C@H](O)[C@H]1[C@@]2(C)CCC(=O)C(C)(C)[C@@H]2CC[C@@]13C [Alisol F] (compound dose: 10 uM) | 0.991 ± 0.032 | 0.848 ± 0.048 |
| Cc1coc2c1C(=O)C(=O)c1c-2ccc2c(C)cccc12 [Tanshinone I] (compound dose: 2 uM) | 0.921 ± 0.029 | 0.643 ± 0.14 |
| CC1(C)[C@@H](O[C@H]2O[C@H](C(=O)O)[C@@H](O)[C@H](O)[C@H]2O[C@@H]2O[C@H](C(=O)O)[C@@H](O)[C@H](O)[C@H]2O)CC[C@]2(C)[C@H]3C(=O)C=C4[C@@H]5C[C@@](C)(C(=O)O)CC[C@]5(C)CC[C@@]4(C)[C@]3(C)CC[C@@H]12 [Dipotassium glycyrrhizinate] (compound dose: 10 uM) | 0.924 ± 0.031 | 0.808 ± 0.21 |
| CC(C)=CCC/C(C)=C/CC/C(C)=C/CO [Farnesol] (compound dose: 10 uM) | 0.994 ± 0.062 | 0.939 ± 0.2 |
